Measurements taken from the supplement of paper PMC8728848.
The entries come from a sample that favours the strongest signals as a whole.

Experiments:
Experiment in all cases: glycan array binding signal (z-score within array); higher = stronger binding
Settings in all cases: glycan notation: IUPAC condensed, linker removed
[1] = molecular target: Fuc(a1-2)Gal(b1-3)GalNAc(b1-4)[Neu5Ac(a2-3)]Gal(b1-4)Glc
How it was run: (§1)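 Negative Z-scores can be read as non-binding. The Z-score is calculated within each array and then averaged across arrays of one protein sequence at different concentrations or buffers and across linkers. Arrays, 3228 in all, were curated from the Consortium for Functional Glycomics database and kept only where the protein sequence was available.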

[2] = molecular target: Fuc(a1-2)[GalNAc(a1-3)]Gal(b1-4)[Fuc(a1-3)]GlcNAc
How it was run: as §1

[3] = molecular target: Gal(b1-3)GlcNAc(b1-3)Gal(b1-4)GlcNAc
How it was run: as §1

[4] = molecular target: Gal(b1-4)GlcNAc(b1-3)[Gal(b1-4)GlcNAc(b1-6)]GalNAc
How it was run: as §1

[5] = molecular target: Gal3S6S(b1-4)GlcNAc6S
How it was run: as §1

[6] = molecular target: Glc(a1-4)Glc
How it was run: as §1

[7] = molecular target: GlcNAc(b1-4)Gal(b1-4)GlcNAc
How it was run: as §1

[8] = molecular target: Man(a1-2)Man(a1-2)Man(a1-3)Man
How it was run: as §1

[9] = molecular target: Man(a1-2)Man(a1-2)Man(a1-6)[Man(a1-3)]Man
How it was run: as §1

[10] = molecular target: Man(a1-2)Man(a1-3)[Man(a1-6)]Man(a1-6)[Man(a1-2)Man(a1-3)]Man(b1-4)GlcNAc(b1-4)GlcNAc
How it was run: as §1

[11] = molecular target: Man(a1-3)[Man(a1-6)]Man(b1-4)GlcNAc(b1-4)GlcNAc
How it was run: as §1

[12] = molecular target: Neu5Ac(a2-3)Gal(b1-4)[Fuc(a1-3)]GlcNAc(b1-3)Gal(b1-4)GlcNAc
How it was run: as §1

[13] = molecular target: Neu5Ac(a2-8)Neu5Ac
How it was run: as §1

[14] = molecular target: Fuc(a1-2)Gal(b1-4)GlcNAc
How it was run: as §1

[15] = molecular target: Fuc(a1-2)[Gal(a1-4)]Gal(b1-4)GlcNAc
How it was run: as §1

[16] = molecular target: Fuc(a1-3)[Gal(b1-4)]GlcNAc(b1-4)Gal(b1-4)[Fuc(a1-3)]GlcNAc
How it was run: as §1

[17] = molecular target: Fuc(a1-3)[Gal3S(b1-4)]GlcNAc
How it was run: as §1

[18] = molecular target: Fuc(a1-4)GlcNAc
How it was run: as §1

[19] = molecular target: Gal3S(b1-3)[Fuc(a1-4)]GlcNAc
How it was run: as §1

[20] = molecular target: Gal3S6S(b1-4)GlcNAc
How it was run: as §1

[21] = molecular target: Gal4S6S(b1-4)GlcNAc
How it was run: as §1

[22] = molecular target: GlcNAc(a1-3)Gal(b1-4)GlcNAc
How it was run: as §1

[23] = molecular target: GlcNAc(a1-6)Gal(b1-4)GlcNAc
How it was run: as §1

[24] = molecular target: GlcNAc(b1-3)Gal
How it was run: as §1

[25] = molecular target: GlcNAc(b1-3)Gal(b1-3)GalNAc
How it was run: as §1

[26] = molecular target: GlcNAc(b1-3)Gal(b1-4)Glc
How it was run: as §1

[27] = molecular target: GlcNAc(b1-3)[GlcNAc(b1-6)]Gal(b1-4)GlcNAc
How it was run: as §1

[28] = molecular target: GlcNAc(b1-3)[GlcNAc(b1-6)]GlcNAc(b1-4)GlcNAc
How it was run: as §1

[29] = molecular target: Neu5Gc(a2-3)Gal(b1-3)[Fuc(a1-4)]GlcNAc
How it was run: as §1

[30] = molecular target: Neu5Gc(a2-3)Gal(b1-4)GlcNAc
How it was run: as §1

| Binder | glycan array binding signal (z-score) [1] | glycan array binding signal (z-score) [2] | glycan array binding signal (z-score) [3] | glycan array binding signal (z-score) [4] | glycan array binding signal (z-score) [5] | glycan array binding signal (z-score) [6] | glycan array binding signal (z-score) [7] | glycan array binding signal (z-score) [8] | glycan array binding signal (z-score) [9] | glycan array binding signal (z-score) [10] | glycan array binding signal (z-score) [11] | glycan array binding signal (z-score) [12] | glycan array binding signal (z-score) [13] | glycan array binding signal (z-score) [14] | glycan array binding signal (z-score) [15] | glycan array binding signal (z-score) [16] | glycan array binding signal (z-score) [17] | glycan array binding signal (z-score) [18] | glycan array binding signal (z-score) [19] | glycan array binding signal (z-score) [20] | glycan array binding signal (z-score) [21] | glycan array binding signal (z-score) [22] | glycan array binding signal (z-score) [23] | glycan array binding signal (z-score) [24] | glycan array binding signal (z-score) [25] | glycan array binding signal (z-score) [26] | glycan array binding signal (z-score) [27] | glycan array binding signal (z-score) [28] | glycan array binding signal (z-score) [29] | glycan array binding signal (z-score) [30] |
| --- | --- | --- | --- | --- | --- | --- | --- | --- | --- | --- | --- | --- | --- | --- | --- | --- | --- | --- | --- | --- | --- | --- | --- | --- | --- | --- | --- | --- | --- | --- |
| RS-IIL (Ralstonia solanacearum) (protein) AQQGVFTLPANTSFGVTAFANAANTQTIQVLVDNVVKATFTGSGTSDKLLGSQVLNSGSGAIKIQVSVNGKPSDLVSNQTILANKLNFAMVGSEDGTDNDYNDGIAVLNWPLG | 0.021 | 0.302 | -0.381 | -0.389 | -0.385 | -0.266 | -0.389 | 4.58 | 5.58 | 4.71 | 4.76 | -0.268 | -0.388 |  |  |  |  |  |  |  |  |  |  |  |  |  |  |  |  |  |
| F17fG (Escherichia coli), Q9RH91 (protein) MTNFYKVFLAVFILVCCNISHAAVSFIGSTENDVGPSQGSYSSTHAMDNLPFVYNTGHNIGYQNANVWRISGGFCVGLDGKVDLPVVGSLDGQSIYGLTEEVGLLIWMGDTNYSRGTAMSGNSWENVFSGWCVGNYVSTQGLSVHVRPVILKRNSSAQYSVQKTSIGSIRMRPYNGSSAGSVQTTVNFSLNPFTLNDTVTSCRLLTPSAVNVSLAAISAGQLPSSGDEVVAGTTSLKLQCDAGVTVWATLTDATTPSNRSDILTLTGASTATGVGLRIYKNTDSTPLKFGPDSPVKGNENQWQLSTGTETSPSVRLYVKYVNTGEGINPGTVNGISTFTFSYQ | -0.197 |  | -0.3 |  |  |  |  |  |  | -0.263 |  | -0.23 |  | -0.322 | -0.127 | -0.238 | -0.234 | -0.38 | -0.253 | 0.156 | 0.026 | -0.323 | -0.364 | 5.09 | 5.89 | 4.83 | 6.97 | 0.169 | -0.305 | -0.278 |
